Consider five compounds from PubChem BioAssay.

The nature of assay [1]: small molecules captured by biotinylated probe aFSTL3 – biochemical, small-molecule microarray, fluorescence 635/667, stem cell growth factor project, primary screen (AID 1064).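 Also: measures binding of the biotinylated anti-FSTL3 antibody to printed compounds.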 The note with it: higher = more signal.
Assay [2] is described as follows: binders from COS7 lysate, DM2A8 probe, primary screen, torsin A project, cell lysate, small-molecule microarray, fluorescence 635/667 (AID 1065). The note with it: higher = more signal, COS7 lysate expressing mutant human TOR1A.
A short description of assay [3]: small molecules captured by biotinylated probe aFGF2 – biochemical, small-molecule microarray, fluorescence 635/667, stem cell growth factor project, primary screen (AID 1067).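 Also: measures binding of biotinylated aFGF2 protein to printed compounds on slides; z-score merges feature fluorescence and signal-to-noise across triplicate slides.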 The note with it: higher = more signal.
The nature of assay [4]: small molecules captured by biotinylated probe aFGF10 – biochemical, small-molecule microarray, fluorescence 635/667, stem cell growth factor project, primary screen (AID 1071).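 Also: score merges 667 nm spot intensity and signal to noise from triplicate slides.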 The note with it: higher = more signal.
Assay [5] addresses Neurogenic locus notch homolog protein 2 (Homo sapiens) (UniProt Q04721). Briefly: small molecules binding Notch2 protein – biochemical, small-molecule microarray, 635 nm fluorescence, stem cell growth factors, primary screen (AID 1073). The note with it: higher = more signal.
Assay [6] concerns the target Pro-neuregulin-1, membrane-bound isoform (Homo sapiens) (UniProt Q02297). Briefly: small molecules binding neuregulin-1 protein – biochemical, small-molecule microarray, fluorescence 635/667, psychiatric disease protein project, primary screen (AID 1075).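 Also: score combines 667 nm spot fluorescence with signal to noise.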 The note with it: NRG1 binding, 635 nm fluorescence, higher = more signal.
For assay [7], the system named is Neuregulin-1 EGF-like domain. Nature of the assay: small molecules binding NRG1 EGF domain – biochemical, small-molecule microarray, 635 nm fluorescence, primary screen (AID 1081).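 Also: binding of the protein to compounds printed on small-molecule microarray slides.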 The note with it: higher = more signal.
The nature of assay [8]: FRG1 expression reporter modulators in myotubes – cell-based, C2C12 myotubes, firefly/Renilla luciferase, luminescence, FRG1 inhibition for FSHD, primary screen (AID 1084). The note with it: FRG1 promoter luciferase, higher = more signal, called active from +8 up or from −8 down.
A short description of assay [9]: small molecules captured by biotinylated probe aFST – biochemical, small-molecule microarray, fluorescence 635/667, stem cell growth factor project, primary screen (AID 1086).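 Also: score merges 667 nm fluorescence with signal-to-noise of each printed compound spot.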 The note with it: higher = more signal.
Assay [10] can be described thus: binders of probe aHhip on microarray, primary screen, stem cell growth factor project, biochemical, small-molecule microarray, fluorescence 635/667 (AID 1087).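 Also: score merges spot fluorescence at 667nm with spot signal to noise ratio.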 The note with it: higher = more signal.
Assay [11] has as its system PRMT1 (protein arginine N-methyltransferase 1). Nature of the assay: small molecules binding arginine methyltransferase PRMT1 – biochemical, small-molecule microarray, 635 nm fluorescence, primary screen (AID 1088).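 Also: binding of Prmt1 protein to compounds spotted on small-molecule microarray slides.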 The note with it: higher = more signal.
The nature of assay [12]: growth effects on S. cerevisiae YJM789 – YJM789 clinical isolate, OD600, 24 h, basal, primary screen (AID 1089).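 Also: growth of clinical yeast isolate S. cerevisiae YJM 789 seeded 1000 cells per well; test concentration not given here.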 The note with it: higher = more signal, called active from +8 up or from −8 down.
Assay [13] in a line: S. pombe growth modifiers, basal conditions – strain 972, OD600, 24 h, no modulator, primary screen (AID 1090).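 Also: basal condition with compound alone and no growth modifier present; test concentration not given here.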 The note with it: S. pombe 972 growth, higher = more signal, called active from +8 up or from −8 down.
A short description of assay [14]: budding yeast growth modifiers under rapamycin – strain BY4716, OD600, 96 h, primary screen (AID 1091). Also: test concentration not given here. The note with it: S. cerevisiae BY4716 + rapamycin, higher = more signal, called active from +8 up or from −8 down.
Assay [15] concerns the target Torsin-1A-interacting protein 2 (Homo sapiens) (UniProt Q8NFQ8). Nature of the assay: small molecules binding lysate-expressed LULL1 – cell lysate, human LULL1 lysate, 635/667 nm fluorescence, primary screen (AID 1092).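 Also: score merges per-feature 667 nm fluorescence with signal-to-noise.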 The note with it: small-molecule microarray, hLULL1 lysate binding, 635 nm fluorescence; higher = more signal.
A short description of assay [16]: optical density change of DRC41 E. coli – strain DRC41, OD650, 24 h, E. coli filamentation project, primary screen (AID 1093).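 Also: MC1000 strain lacking acrAB efflux and sulA so SOS filamentation is blocked; test concentration not given here.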 The note with it: E. coli DRC41 growth, higher = more signal, called active from +8 up or from −8 down.
Assay [17] in a line: probe aLefty2 binding to arrayed compounds – biochemical, biotinylated probe, 635/667 nm fluorescence, primary screen (AID 1094).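 Also: score merges spot fluorescence near 667 nm with spot signal-to-noise ratio.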 The note with it: small-molecule microarray, higher = more signal.
The subject of assay [18] is Noggin (protein binding on small-molecule microarray). Briefly: small molecules binding Noggin protein – biochemical, 635/667 nm fluorescence, primary screen (AID 1095).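 Also: score merges 667 nm feature fluorescence with signal to noise over triplicate slides.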 The note with it: 635 nm fluorescence, higher = more signal.
Assay [19] addresses Neurogenic locus notch homolog protein 3 (Homo sapiens) (UniProt Q9UM47). Briefly: small molecules binding NOTCH3 protein – biochemical, 635/667 nm fluorescence, primary screen (AID 1096). The note with it: small-molecule microarray, 635 nm fluorescence, higher = more signal.
Assay [20] can be described thus: probe aEGFR binding to arrayed compounds – biochemical, biotinylated probe, 635/667 nm fluorescence, primary screen (AID 1097).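 Also: probe is a biotinylated anti-EGFR antibody binding compounds printed on slides; score combines fluorescence near 667 nm and signal to noise of each spot.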 The note with it: small-molecule microarray, higher = more signal.

Calls of active or inactive are those of the source.

Pro-neuregulin-1, membrane-bound isoform (Homo sapiens), sequence (Q02297 whole entry, looked up, the tested form may be a part, canonical isoform): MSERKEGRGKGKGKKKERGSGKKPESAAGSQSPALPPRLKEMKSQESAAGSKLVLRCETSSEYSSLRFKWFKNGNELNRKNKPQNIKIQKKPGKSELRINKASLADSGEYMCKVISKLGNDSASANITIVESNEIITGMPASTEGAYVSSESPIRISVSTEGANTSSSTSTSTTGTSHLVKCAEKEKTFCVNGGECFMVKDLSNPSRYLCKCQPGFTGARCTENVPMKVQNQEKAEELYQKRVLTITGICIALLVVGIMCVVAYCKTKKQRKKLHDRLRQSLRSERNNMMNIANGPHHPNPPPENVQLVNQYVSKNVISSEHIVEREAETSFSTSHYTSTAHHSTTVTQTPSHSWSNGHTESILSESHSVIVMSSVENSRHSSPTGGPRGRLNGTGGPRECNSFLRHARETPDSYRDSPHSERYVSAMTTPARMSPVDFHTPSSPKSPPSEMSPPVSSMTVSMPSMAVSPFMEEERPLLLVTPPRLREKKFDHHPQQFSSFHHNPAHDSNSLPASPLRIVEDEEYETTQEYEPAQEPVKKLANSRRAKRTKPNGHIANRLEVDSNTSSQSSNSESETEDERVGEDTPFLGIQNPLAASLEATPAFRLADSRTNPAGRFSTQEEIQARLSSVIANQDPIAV
Neurogenic locus notch homolog protein 2 (Homo sapiens), sequence (Q04721 whole entry, looked up, canonical isoform): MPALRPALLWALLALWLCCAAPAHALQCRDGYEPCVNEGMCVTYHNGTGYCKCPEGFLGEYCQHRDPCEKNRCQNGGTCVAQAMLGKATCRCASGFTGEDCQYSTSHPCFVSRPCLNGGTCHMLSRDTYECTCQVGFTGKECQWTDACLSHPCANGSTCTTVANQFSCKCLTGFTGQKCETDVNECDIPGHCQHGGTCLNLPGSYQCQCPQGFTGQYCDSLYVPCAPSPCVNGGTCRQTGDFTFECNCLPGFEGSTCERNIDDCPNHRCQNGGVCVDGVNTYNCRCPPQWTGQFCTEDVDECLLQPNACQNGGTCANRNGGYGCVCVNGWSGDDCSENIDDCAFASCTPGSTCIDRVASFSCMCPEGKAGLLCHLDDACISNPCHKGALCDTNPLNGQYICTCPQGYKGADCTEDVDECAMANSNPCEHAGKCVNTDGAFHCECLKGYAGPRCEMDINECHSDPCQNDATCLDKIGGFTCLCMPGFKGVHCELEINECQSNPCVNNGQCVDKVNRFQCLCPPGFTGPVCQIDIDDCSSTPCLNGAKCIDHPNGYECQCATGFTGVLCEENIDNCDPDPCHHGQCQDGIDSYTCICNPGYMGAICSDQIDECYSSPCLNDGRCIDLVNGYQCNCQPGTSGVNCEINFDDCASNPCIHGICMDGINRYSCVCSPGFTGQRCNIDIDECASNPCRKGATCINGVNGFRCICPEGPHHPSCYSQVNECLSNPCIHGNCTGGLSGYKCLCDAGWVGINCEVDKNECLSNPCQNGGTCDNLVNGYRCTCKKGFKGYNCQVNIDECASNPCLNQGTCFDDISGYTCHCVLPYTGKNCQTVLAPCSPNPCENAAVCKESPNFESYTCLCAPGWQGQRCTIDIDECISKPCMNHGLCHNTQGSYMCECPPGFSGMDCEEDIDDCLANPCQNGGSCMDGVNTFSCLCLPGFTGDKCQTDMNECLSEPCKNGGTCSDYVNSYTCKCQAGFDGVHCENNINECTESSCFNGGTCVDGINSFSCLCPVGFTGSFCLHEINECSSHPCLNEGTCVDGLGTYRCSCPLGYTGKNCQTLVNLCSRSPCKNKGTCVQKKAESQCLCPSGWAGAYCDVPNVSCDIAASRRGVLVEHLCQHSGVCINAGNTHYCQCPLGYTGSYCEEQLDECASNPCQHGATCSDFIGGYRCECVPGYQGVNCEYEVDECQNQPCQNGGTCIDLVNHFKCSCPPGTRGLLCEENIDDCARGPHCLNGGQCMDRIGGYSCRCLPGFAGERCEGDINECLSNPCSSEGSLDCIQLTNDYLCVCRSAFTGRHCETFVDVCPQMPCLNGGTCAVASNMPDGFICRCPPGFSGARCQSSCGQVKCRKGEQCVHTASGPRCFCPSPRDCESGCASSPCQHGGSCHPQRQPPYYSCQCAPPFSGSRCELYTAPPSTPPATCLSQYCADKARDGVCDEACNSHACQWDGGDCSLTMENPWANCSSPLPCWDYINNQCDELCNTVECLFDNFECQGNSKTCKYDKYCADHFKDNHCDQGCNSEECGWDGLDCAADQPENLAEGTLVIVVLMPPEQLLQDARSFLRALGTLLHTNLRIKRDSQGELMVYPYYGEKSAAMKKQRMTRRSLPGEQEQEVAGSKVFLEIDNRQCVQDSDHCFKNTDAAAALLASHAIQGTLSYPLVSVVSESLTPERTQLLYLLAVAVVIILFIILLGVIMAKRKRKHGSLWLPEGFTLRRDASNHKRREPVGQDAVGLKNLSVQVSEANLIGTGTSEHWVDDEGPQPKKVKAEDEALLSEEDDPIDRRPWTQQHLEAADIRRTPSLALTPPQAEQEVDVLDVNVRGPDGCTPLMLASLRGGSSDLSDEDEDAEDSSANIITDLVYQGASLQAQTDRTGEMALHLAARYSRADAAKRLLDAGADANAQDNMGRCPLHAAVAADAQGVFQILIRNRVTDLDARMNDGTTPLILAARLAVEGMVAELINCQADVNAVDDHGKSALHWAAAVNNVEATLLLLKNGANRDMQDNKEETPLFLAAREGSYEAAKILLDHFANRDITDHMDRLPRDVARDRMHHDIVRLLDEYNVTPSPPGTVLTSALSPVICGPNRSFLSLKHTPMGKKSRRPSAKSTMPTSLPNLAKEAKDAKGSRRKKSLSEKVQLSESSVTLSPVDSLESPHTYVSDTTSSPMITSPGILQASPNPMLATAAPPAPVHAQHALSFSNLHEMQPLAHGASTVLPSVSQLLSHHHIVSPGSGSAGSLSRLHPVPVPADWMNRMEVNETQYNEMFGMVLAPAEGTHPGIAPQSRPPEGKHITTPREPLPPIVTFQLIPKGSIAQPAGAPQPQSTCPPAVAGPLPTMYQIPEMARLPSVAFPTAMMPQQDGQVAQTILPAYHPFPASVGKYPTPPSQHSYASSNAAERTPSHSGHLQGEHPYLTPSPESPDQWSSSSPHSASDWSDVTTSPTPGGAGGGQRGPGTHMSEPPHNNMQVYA
Torsin-1A-interacting protein 2 (Homo sapiens), sequence (Q8NFQ8 whole entry, looked up): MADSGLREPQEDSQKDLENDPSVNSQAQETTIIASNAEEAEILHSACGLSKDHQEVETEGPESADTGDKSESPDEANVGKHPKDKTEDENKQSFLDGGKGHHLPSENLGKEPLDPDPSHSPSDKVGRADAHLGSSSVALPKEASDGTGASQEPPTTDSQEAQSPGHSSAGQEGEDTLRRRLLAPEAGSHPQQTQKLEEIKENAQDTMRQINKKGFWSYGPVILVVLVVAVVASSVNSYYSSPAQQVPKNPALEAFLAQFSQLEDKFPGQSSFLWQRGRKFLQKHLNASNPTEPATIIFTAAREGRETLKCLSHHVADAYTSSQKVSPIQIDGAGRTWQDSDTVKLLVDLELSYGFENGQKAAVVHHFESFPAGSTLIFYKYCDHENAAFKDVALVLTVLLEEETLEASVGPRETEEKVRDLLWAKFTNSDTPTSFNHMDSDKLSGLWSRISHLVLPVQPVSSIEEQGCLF

Turning to `CCCC[C@@H]1C[C@H]1[C@@H](NC(=O)c1ccco1)c1ccccc1`, the composite z-score is 1.29 in assay [1]; -0.52 in assay [2]; -0.171 in [3]; -0.511 in [4]; -2.22 in assay [5]; -0.44 in [6]. For the same compound, the composite z-score in [7] was -0.454; in assay [9], -0.945; in assay [10], -0.0275; in [11] it was -0.206; in [15] it was -0.832; in assay [17], -0.121. In addition, the composite z-score in [18] was -1.77; in assay [19], -0.716; in assay [20], -0.25. For the same compound, the z-score in [8] was -0.192 (inactive); in [12] it was -0.867 (inactive); in [13], -15.3 (active); in [14], -0.0654 (inactive); in [16] it was -1.61 (inactive).

Regarding `CN1C(=O)C2C(C1=O)C1C=C(c3ccc(CO)cc3)C2C(C2CC2)N1Cc1sc2ccccc2c1Cl` (stereo not given), the composite z-score in assay [1] was 0.0497; in assay [2], 1.17; in assay [3], 0.0311; in assay [4], 1.02; in assay [5], 1.68; in [6] it was 1.41. In addition, the composite z-score turned out to be 0.866 in [7]; 0.391 in assay [9]; 0.2 in [10]; 1.55 in [11]; 3.33 in [15]; 0.252 in assay [17]. The composite z-score in assay [18] was found to be 0.411; in assay [19], 1.03; in assay [20] it was 0.0651. Further, the z-score in [8] is -2.04 (inactive); in [12], 0.654 (inactive); in [13], -3 (inactive); in [14], 1.42 (inactive); in assay [16] it was 0.204 (inactive).

For the compound `CCCCCCCCCCC(O)C1C=CC2C(=O)N(c3ccccc3)C(=O)C2N1Nc1ccc([N+](=O)[O-])cc1` (stereo not given), the composite z-score in assay [1] was -0.325; in assay [2], 0.112; in assay [3], -0.0107; in assay [4] it was 0.461; in assay [5], 1.44; in assay [6], 1.11. Moreover, the composite z-score in assay [7] is 1.05; in assay [9] it was 0.574; in [10], -0.199; in assay [11], 1.57; in assay [15], 3.25; in [17], -0.0059. The composite z-score is 0.186 in [18], 1.09 in [19] and -0.0828 in [20]. Moreover, the z-score in assay [8] was 1.39 (inactive); in assay [12] it was 0.0819 (inactive); in assay [13] it was 0.23 (inactive); in [14], 26.7 (active); in assay [16], -0.734 (inactive).

For `COc1cc2c(cc1O)C(c1ccc(CN3CCCC3)cc1)N(Cc1sc3ccccc3c1Cl)CC2` (stereo not given), the composite z-score was 0.719 in assay [1]; -0.002 in [2]; -0.0687 in [3]; 0.156 in assay [4]; 0.805 in assay [5]; 0.072 in assay [6]. The composite z-score in assay [7] is 1.17; in assay [9], 1.38; in assay [10] it was -0.214; in assay [11], 1.13; in assay [15] it was 1.93; in [17], 0.157. Also, the composite z-score in assay [18] came out at 0.369; in [19], 0.202; in [20] it was 0.0475. The z-score is 0.0314 (inactive) in assay [8]; -1.43 (inactive) in assay [12]; -17.7 (active) in [13]; -1.1 (inactive) in assay [14]; 0.504 (inactive) in [16].

Regarding `CC(=O)NCCCC[C@@H]1NC(=O)[C@@H]2C[C@H](C(=O)NCc3ccc(F)cc3)[C@H](c3ccc(O)cc3)N2C1=O`, the composite z-score was 0.114 in assay [1]; 0.798 in assay [2]; 0.0377 in [3]; 0.639 in assay [4]; -0.326 in assay [5]; 0.772 in [6]. Also, the composite z-score in assay [7] is 1.47; in assay [9], -0.21; in assay [10], -0.0994; in [11] it was 1.54; in [15], 2.41; in assay [17], -0.128. For the same compound, the composite z-score in assay [18] is 1.67; in assay [19] it was 0.208; in assay [20] it was -0.122. The z-score in assay [8] was -0.0693 (inactive); in assay [12] it was -0.36 (inactive); in assay [13], -1.36 (inactive); in assay [14], -0.713 (inactive); in assay [16], 1.53 (inactive).
